This passage reports z-score results from PubChem BioAssay AID1508600 (Functional Genomics Laboratory (NCATS/FGL), 2020).

About 3,700 (7%) of roughly 53,000 sequences were called active.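 Rule for the calls: active = gene knockdowns whose robust z-score for IL-1 alpha signal is at least 2 or at most -2, so actives lie on both sides; inactive = the rest.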 Shown is part of a subset that was picked to be rich in actives.

This experiment is described as follows: Components of the Cytosolic LPS Sensing Pathway: Gene Identification via Genome-wide siRNA Screen.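 Note: robust z of the log signal after scaling to non-targeting control siRNA wells of the plate.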 The conditions noted are these: RAW264.7 macrophages, IL-1a HTRF, actives lie on both sides, screened at 100 nM (by protocol), cells primed 5 h with Pam3CSK4 first. An outline of the steps:
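Knockdown: 100 nM siRNA, 48h, RAW264.7. Stimulation: Pam3CSK4 5 h, then LipidA via TransIT-TKO 24 h. Output: supernatant IL-1a HTRF, negative-control-normalized, log robust z-score; viability by CellTiter-Glo.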
In general terms: Time-resolved FRET reads energy transfer from a long-lived donor to a nearby acceptor.
For the sequence GGAGAACUGAAGAAUCCAATT against Med11, the z-score is 1.78 (inactive).

For the sequence GGAUGGUACAGGUCUGGUGTT against Fgfr3, the z-score is 4.82 (active).

As for GGACAGAGCGUGCACUAGATT against Slc66a1, the z-score is -1.32 (inactive).

Regarding GGAUCAAUGAAAAUGAGAATT against Fzr1, the z-score was -0.0554 (inactive).

For GGGCAACUUUGAUUAAUCATT against Hsd3b7, the z-score was 1.02 (inactive).

As to GGAAUACACUCAAUAUUGATT against Nupl1, the z-score was -2.59 (active).

In the case of GGAAUUCCCAAAACUACUGTT against Tbck, the z-score is -1.28 (inactive).

GCACGAGGAUGUGAUAUUCTT against Txndc2: the z-score is -0.65 (inactive).

With GCUAAUGAAGCAGAGCUGUTT against Olfr1359, the z-score was 0.388 (inactive).

In the case of AAUAAAAGUGUCCUCUGUGTT against Olfr242, the z-score was 0.202 (inactive).

With GGUUCUUUCGAGAAUGGACTT against Nod1, the z-score was -0.145 (inactive).

For the sequence GGAGCAACAGCCAAAUACCTT against Hmgb4, the z-score is 2.39 (active).

As to GGUGUCGAGAAGCCUCAAATT against Arhgap24, the z-score is -0.617 (inactive).

As to CCACACACUGAUCAACGUGTT against Unc93b1, the z-score is 0.336 (inactive).

On to GGUCAUGCUGAUCAGCGACTT against Itfg2, for which the z-score is -0.564 (inactive).

For the sequence CCAAAACUUUCCACUCUAATT against Ttc32, the z-score is 0.175 (inactive).

With GCAGUUUCUAAUGAAGGUUTT against Ppp2r5a, the z-score is 0.416 (inactive).

Turning to GGCAGCAUUGAGUGUGUGATT against Asb13, the z-score is 2.53 (active).

For the sequence CCCUCUUAGGAGCUAGUGATT against Atp2b4, the z-score was -1.85 (inactive).

With GCCGGAGUGCACAAUCAAATT against Rarres2, the z-score was 0.908 (inactive).

As to GGGCAUUGGUGACUUUGAATT against Hrob, the z-score is -2.11 (active).

GCUCAUCUCGAUUUGACUGTT against Cln3: the z-score is -1.67 (inactive).

Regarding GCAUCUGGGACAUUUAGAGTT against Cd200r3, the z-score was -1.08 (inactive).

As for CCGCAUGAACUUCCUACAGTT against Ugt1a1, the z-score was 1.2 (inactive).

In the case of GGCUACAAGUUGGUAAUCUTT against Pnkp, the z-score is 3.36 (active).

Take CCAUUCCAAAGGUAUUAGCTT against Olfr619: the z-score was -0.244 (inactive).

Take UACUCGUGGUGUUUGCAAGTT against Olfr1154: the z-score was 0.873 (inactive).

Turning to GCUAACUUACCCAAAGAAATT against Tnfaip3, the z-score was 1.41 (inactive).

GCACAAAUUUGGUAGUGUUTT against Nup50: the z-score was -1.53 (inactive).

Regarding CCCAGAAGGAUCUGCUCUUTT against Defa20, the z-score was -2.17 (active).

As to GGUCAAUGAACCAUCCCACTT against Padi6, the z-score was -0.983 (inactive).

Regarding GCAAGAACAUUAUGAAAGUTT against Epb41, the z-score was 0.905 (inactive).

For the sequence GCCGAUGUCAGUGGUUAAATT against Bmx, the z-score was 0.198 (inactive).

Regarding GGUGAUUCGUCAGAAGCUGTT against Gpr84, the z-score was -0.61 (inactive).

Regarding CCAAAACAACCACAAGUAGTT against Zfp385c, the z-score was -2.96 (active).

GGGACCUUUCCUGACCUAUTT against Ppdpf: the z-score was -0.362 (inactive).

On to GGAACAUAACUCUUGUAUATT against Dhx35, for which the z-score was -1.52 (inactive).

Regarding GGCUUCAAAGGCAAAGUUCTT against Fbf1, the z-score is -1.5 (inactive).

For GGAGCUUCGAAAAAAGUUGTT against Pex16, the z-score was 0.329 (inactive).

For the sequence GGAAAAUCACAAUCACUUGTT against Ccdc43, the z-score was -0.669 (inactive).

Consider GGGCUGAUGAGCAAAGCAUTT against Setd4, for which the z-score was -1.01 (inactive).

For the sequence GGAACUAACGGAAUUACUGTT against Arl3, the z-score is 0.951 (inactive).

Turning to GGAAAUUUGUAUCCCGAGUTT against Trp53, the z-score is -2.14 (active).

As for GGGAGAUGAGUUUUCUGAUTT against Cyp2c70, the z-score was 1.15 (inactive).

As for GGAUGAGAAACCAUUUAAATT against Oas1f, the z-score is -1.08 (inactive).

Regarding GGUGACCAAAAAAGCUUUATT against Pax9, the z-score was 1.37 (inactive).

Regarding GGAGGUUUUUUUGUUUUGUTT against Serpinb13, the z-score is -0.614 (inactive).

Turning to GGGAUCAUAAAGAUAACUUTT against Fasn, the z-score is 2.2 (active).

On to GGAUCUUUACAUCUCUAACTT against Krtap31-1, for which the z-score was 1.58 (inactive).

In the case of GGAAAAAUAGGGUGUUUUGTT against Tdg, the z-score was 1.96 (inactive).

Regarding GGAGCAGAACAUUAUCUUCTT against Tnn, the z-score is 0.603 (inactive).

Turning to GCCACUUACACUUACUUGATT against Olfr1331, the z-score was -0.15 (inactive).

For GGUUUGAGGUAACACUAGATT against Vps39, the z-score was -0.125 (inactive).

With GGCACAAACUAGAUGCAGATT against Ccdc68, the z-score is -0.669 (inactive).

GGGAUAACCAGUGAAUUUATT against Pcdhb15: the z-score was 2.23 (active).

For the sequence GGUACUUCCUACCUAACAGTT against Nipa1, the z-score is -0.235 (inactive).

Take GCAAAAGCUAAUAAACUUGTT against Acox2: the z-score was 0.921 (inactive).

As for GCUCAGAGAUUAUGGCAUCTT against Snrnp25, the z-score was 0.687 (inactive).

As to GGGAAUGGAAACGGCCAUGTT against Nmt1, the z-score is 2.02 (active).

In the case of GGGAUGUUCUUCAAUCCUGTT against Hecw2, the z-score was 0.0154 (inactive).

For CGUGCCAGACCUAUAGCUUTT against Mlxip, the z-score was -0.226 (inactive).

Take GCCGUUUACGUUUAUUGUUTT against Cux2: the z-score was -0.0356 (inactive).

Take GGUCUAGCUCUGAAACAUCTT against Pms2: the z-score was 2.27 (active).

GGGUUCAAAUAGUUUACCUTT against Tmem33: the z-score was 0.156 (inactive).

Take GCUUCCUUAUUGACAAUGGTT against Rbm19: the z-score was 0.596 (inactive).

As to GCAGCUCCCAAUCUCACUUTT against Ankrd34a, the z-score was 0.171 (inactive).

As to GCCAGCUUUUAGUAUCAACTT against Sun1, the z-score was 2.4 (active).

As for “GGAAAAGGUUAAACUUUGATT against Cenpc1”, the z-score is 0.165 (inactive).

As for GGAGAAGAAAAAGAAGGACTT against Pak1, the z-score is -0.932 (inactive).

For GGCAAGCUGUAAAAGAUGCTT against Noc3l, the z-score was 3.32 (active).

Take GGAACACUGUAUCUUACGGTT against Mtmr6: the z-score is 0.599 (inactive).

Consider GGAGUACAUGACCACAGAUTT against Lncpint, for which the z-score is -2.06 (active).

Regarding GGGACAACAUGGAUUCAAGTT against Sult1c2, the z-score is 0.685 (inactive).

Consider GGGACUCUUCUACGAGUUUTT against Lims2, for which the z-score was 0.836 (inactive).

On to GGAGAAGGAUGAAGACGGATT against Map1lc3a, for which the z-score is 0.397 (inactive).

On to GGAAGAAGAUAAAGAGCGGTT against Nrgn, for which the z-score is -0.708 (inactive).

Take GAACUCUCUCUUCAUCUGGTT against Cd300ld3: the z-score was 2.18 (active).

In the case of CCUGAUGGGUUACCUAUGCTT against Col25a1, the z-score was -0.379 (inactive).

Turning to GCUCUAUGAGAGUAUAUUATT against Tamm41, the z-score was -0.495 (inactive).

For GGCAAAGUUUGGGAUUACATT against Ntng1, the z-score was 1.17 (inactive).

For the sequence CCUUGAUGCUCGUAGGAAGTT against Efr3a, the z-score is -1.11 (inactive).

In the case of GUUGUCCUCUUUGUCAUCATT against Olfr502, the z-score is -3.63 (active).

AAAAGCUUCACCUAACUAUTT against Ascc1: the z-score was 1.73 (inactive).

On to GGAACAAGGAAGUUAAGGATT against Olfr1044, for which the z-score was 0.251 (inactive).

As to GGUUCUCUGAUACCCACUCTT against Mgat4e, the z-score was 0.44 (inactive).

For GGUGAUUUCGGGUAACGAGTT against Ddr1, the z-score is -2.17 (active).

For GGAGAAAAAGAGAAGUAUUTT against Skint9, the z-score was -0.874 (inactive).

As for CCUGGAGUUAGUUUGACAGTT against Atf4, the z-score is -0.042 (inactive).

As for CCCUAACUUAAUAAAACCUTT against Triobp, the z-score was -2.41 (active).

As for GGUGAUGCCUUAUUUUGAATT against Ap5s1, the z-score was -1.1 (inactive).

Take GGAUCUAAAGGUGAGUCAATT against Dcaf12l1: the z-score was -0.388 (inactive).

As for GGUUCCAACAAUUGUAAAGTT against Chl1, the z-score was -0.00378 (inactive).

On to GCUGCACCAUGAAUGAGUCTT against Il4, for which the z-score is 0.819 (inactive).

For GGACCUAAACUGUCAGGAGTT against Eif3g, the z-score is 0.15 (inactive).

Take GGUGAGAGGAAGGAAGAGATT against Pcsk7: the z-score was 2.54 (active).

For the sequence GCUCCAGGCAUUGAGAAUGTT against Hcfc1r1, the z-score is 1.98 (inactive).
